According to paper PMC4336329 (PLoS ONE, 2015):
The campaign covered roughly 310,000 compounds. About 14,000 (4.5%) showed an effect of 50% or more. Effects have a minus sign here. Only a selection was taken, and strong results are over-represented in it overall.

target: human ether-à-go-go-related gene (hERG) potassium channel (human, UniProt Q12809); experiment: primary screen, population patch clamp on CHO cells stably expressing hERG; higher = less effect of the substance
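Further: peak tail current of the secondary pulse compared with the same well before compound.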

Sequence of human ether-à-go-go-related gene (hERG) potassium channel (Q12809 whole entry, looked up): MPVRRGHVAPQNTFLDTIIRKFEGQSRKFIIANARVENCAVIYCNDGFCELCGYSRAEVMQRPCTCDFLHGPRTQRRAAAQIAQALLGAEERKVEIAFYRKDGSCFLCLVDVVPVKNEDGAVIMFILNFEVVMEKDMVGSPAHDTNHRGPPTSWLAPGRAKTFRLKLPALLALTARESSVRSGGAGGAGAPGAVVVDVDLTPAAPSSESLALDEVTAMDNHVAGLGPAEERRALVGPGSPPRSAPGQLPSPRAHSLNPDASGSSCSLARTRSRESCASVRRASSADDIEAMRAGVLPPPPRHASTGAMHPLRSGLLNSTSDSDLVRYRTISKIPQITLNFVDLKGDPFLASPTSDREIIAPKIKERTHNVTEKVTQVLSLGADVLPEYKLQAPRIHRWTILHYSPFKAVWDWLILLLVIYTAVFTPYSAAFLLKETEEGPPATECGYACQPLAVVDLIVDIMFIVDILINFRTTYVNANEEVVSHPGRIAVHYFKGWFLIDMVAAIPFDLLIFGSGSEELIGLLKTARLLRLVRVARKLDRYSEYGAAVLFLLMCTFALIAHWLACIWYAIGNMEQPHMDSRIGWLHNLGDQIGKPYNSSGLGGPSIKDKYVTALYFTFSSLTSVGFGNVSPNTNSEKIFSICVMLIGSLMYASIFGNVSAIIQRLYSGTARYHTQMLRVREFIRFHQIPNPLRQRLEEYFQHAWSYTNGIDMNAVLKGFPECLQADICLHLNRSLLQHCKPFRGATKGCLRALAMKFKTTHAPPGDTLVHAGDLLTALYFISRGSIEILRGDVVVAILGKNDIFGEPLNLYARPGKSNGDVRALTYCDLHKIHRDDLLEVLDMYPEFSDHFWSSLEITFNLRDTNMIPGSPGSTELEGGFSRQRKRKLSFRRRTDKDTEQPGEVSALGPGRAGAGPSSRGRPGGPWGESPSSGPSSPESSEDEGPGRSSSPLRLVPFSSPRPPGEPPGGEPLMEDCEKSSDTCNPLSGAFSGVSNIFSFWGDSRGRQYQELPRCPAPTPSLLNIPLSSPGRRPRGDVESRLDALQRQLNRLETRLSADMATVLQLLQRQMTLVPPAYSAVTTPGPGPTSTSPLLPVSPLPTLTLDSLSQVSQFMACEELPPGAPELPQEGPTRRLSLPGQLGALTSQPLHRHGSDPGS

Compound | hERG current change (%, negative = inhibition) at 10uM
CCOC(=O)c1ccc(NC(=O)c2ccccc2C)cc1 | -21.2%
Cc1ccc(C(=O)N/C(=C/c2ccc(Cl)cc2)C(=O)N2CCOCC2)cc1 | -32.6%
CC(=O)N1CCN(c2ccc(NC(=O)c3ccc4c(c3)OCCO4)cc2Cl)CC1 | -64.7%
Cc1ccc(C)c(NC(=O)CN(C)C(=O)c2ccc(-n3cncn3)c([N+](=O)[O-])c2)c1 | -26.7%
COc1ccc(-n2ncc3c2CC(C)(C)CC3NC(=O)C2=CC(=O)CC(C)(C)O2)cc1 (stereo not drawn) | -68.3%
O=C(NC(=S)Nc1ccccc1N1CCCC1)c1cccs1 | 7.27%
Cn1c(CCN2CCN(c3ccccn3)CC2)nc2cc(NC(=O)COc3ccccc3)ccc21 | -72.5%
Cc1c(Br)c(C(F)(F)F)nn1CC(=O)NCc1ccccc1 | 31.8%
CC(=O)O.CN1CCCC(CN2c3ccccc3Sc3ccccc32)C1 (stereo not drawn) | -28.4%
COc1ccc(C(=O)C2CCCN(C(=O)C3CCOCC3)C2)c(C)c1 (stereo not drawn) | 27%
O=C(Nc1nc2n(n1)C(c1ccccc1)CC(c1ccc(Cl)cc1)N2)c1ccco1 (stereo not drawn) | -53.1%
O=C(c1ccco1)N1CCN(C(=O)c2ccc(CS(=O)c3ccc(F)cc3)o2)CC1 (stereo not drawn) | 11.8%
CC(C(=O)OCC(=O)c1ccc([N+](=O)[O-])cc1)N1C(=O)C2C3CCC(C3)C2C1=O (stereo not drawn) | -54%
CCOC(=O)c1c(NC(=O)C2CCCCC2)sc2c1CCN(C(C)C)C2.Cl | -81.6%
CCN1CCN(C(CNS(=O)(=O)c2ccc(Cl)cc2)c2ccccc2)CC1 (stereo not drawn) | -69.5%
CSc1ccc(C2NC(=O)c3ccccc3N2)cc1 (stereo not drawn) | 5.54%
CC1CCCN(CCCNC(=O)c2cc3c(Cl)nc4ccccc4c3s2)C1 (stereo not drawn) | -55.6%
O=C(NCCN1C(=O)S/C(=C\c2ccc(Cl)c(Cl)c2)C1=O)c1cnccn1 | 1.98%
CC(=O)c1c(C)[nH]c(C(=O)Nc2cc(S(=O)(=O)N3CCCCC3)ccc2C)c1C | 2.24%
CC(C)C(=O)Nc1nc(-c2ccc([N+](=O)[O-])cc2)cs1 | 7.04%
COc1ccccc1N(CC(=O)NC1CCCCC1)C(=O)CCC(=O)Nc1nccs1 | -2.17%
O=C(c1cc(F)c(F)cc1Cl)N1CCN(CCc2ccccc2)CC1 | -71.6%

Compound | hERG current change (%, negative = inhibition) at 10uM
O=C(CSc1nc(-c2ccccc2)nn1C(=O)c1ccccc1)Nc1cccc([N+](=O)[O-])c1 | 2.83%
Fc1ccc(Cn2nnnc2C(c2ccc(Cl)cc2)N2CC=C(c3ccc(F)cc3)CC2)cc1 (stereo not drawn) | 10.1%
CCC(CC)C(=O)N1N=C(c2ccc(NS(C)(=O)=O)cc2)CC1c1ccccc1 (stereo not drawn) | -41.4%
Cc1ccc(CS(=O)(=O)CCC(=O)NCCN2CCCCC2C)cc1 (stereo not drawn) | -2.59%
COc1cccc2sc(=NC(=O)CS(=O)(=O)c3ccc(F)cc3)n(C)c12 | -0.213%
N=c1c2c(ncn1CCN1CCOCC1)Oc1ccc3ccccc3c1C2c1ccccc1 (stereo not drawn) | -49.3%
O=C(CSc1ccsc1[N+](=O)[O-])NCCc1ccccc1 | 2.6%
CC(C)CC(c1nnnn1Cc1ccccc1)N1CCN(C(=O)c2ccco2)CC1 (stereo not drawn) | -63.4%
COc1ccc(C2c3ccc4ccccc4c3Oc3ncn(CCO)c(=N)c32)cc1OC (stereo not drawn) | -45.7%
Clc1ccc(OCCCCCN2CCOCC2)cc1 | -37.6%
O=C(C[n+]1cccc2ccccc21)c1ccccc1.[Br-] | -1.84%
COc1ccc(CCNC(=O)CCCCCN2C(=O)c3ccccc3C2=O)cc1 | -28.6%
C[C@H](NC(=O)c1ccco1)C(=O)N1CCCC1 | 21.7%
CCOc1ccc(N/C(=N/c2nc(C)cc(C)n2)NC(C)=O)cc1 | -12.2%
O=C(c1cccc(OC2CCN(Cc3cc(F)cc(F)c3)CC2)c1)N1CCCC1 | -34.9%
Cc1ccc(CCNS(=O)(=O)c2cc3c(cc2C)n(C)c(=O)c(=O)n3C)cc1 | -30.8%
CCOC(=O)C1CCCN(Cc2ccc(OCc3ccccc3)c(OC)c2)C1.O=C(O)C(=O)O (stereo not drawn) | -62.2%
COc1cccc(-c2ccc(NC(=O)C3CCCN(Cc4ccc(CO)o4)C3)cc2)c1 (stereo not drawn) | 2.83%
O=C(OCC(=O)N1CCN(C(=O)c2ccco2)CC1)c1ccccc1NCCO | 12.6%
CCN=C1SC(C(N)=O)CC(=O)N1CC (stereo not drawn) | 12.9%
CN(NC(=O)c1ccccc1Cl)c1ncc(C(F)(F)F)cc1Cl | -1.95%
CN(CC(=O)NC1CCN(Cc2ccccc2)CC1)S(=O)(=O)c1ccc(Cl)cc1 | -40.2%

Compound | hERG current change (%, negative = inhibition) at 10uM
O=C(CSc1nc2ccccc2c(=O)n1Cc1ccco1)NCc1ccco1 | -65.4%
Cc1c(C(=O)N2CCCCC2)c(S(=O)(=O)N(C)Cc2ccccc2)c(C)n1C | 2.66%
CCOC(=O)CNC(=S)N(Cc1ccccc1)Cc1cccs1 | -17.3%
CCOc1ccccc1CN1CCN(S(=O)(=O)CC)CC1.O=C(O)C(=O)O | 10.7%
CN(CCC#N)C(=O)CSc1nc2scc(-c3ccccc3)c2c(=O)[nH]1 | -12.6%
CCN1CCN(c2cc(C)c3cc(NC(=S)NCCCOC)ccc3n2)CC1 | 5.8%
O=C(COC(=O)c1nc(Cl)ccc1Cl)Nc1ccc2c(c1)OCO2 | -3.62%
Fc1ccccc1Nc1nc2ccccc2n2nnnc12 | 7.8%
Cc1cccn2c(=O)c3cc(S(=O)(=O)c4ccc(Br)cc4)c(=N)n(C4CCCC4)c3nc12 | 9.92%
C=CCOc1ccc2oc(=O)cc(C)c2c1 | -1.62%
COc1cccc(-c2ccc(=O)n(CC(=O)Nc3ccc(C(=O)N4CCCC4)cc3)n2)c1 | -15.4%
COc1ccc(C2c3ccc4ccccc4c3Oc3ncn4nc(Cc5ccccc5)nc4c32)cc1OC (stereo not drawn) | 13.2%
COc1ccc(CNC(=O)C2COc3ccccc3O2)c(OC)c1 (stereo not drawn) | -26.4%
COc1ccccc1N1CCN(C(=O)CCCCCn2c(=O)[nH]c3ccsc3c2=O)CC1 | -24.7%
O=C(COc1ncnc2sccc12)N1CCc2ccccc2C1 | 0.518%
Fc1cccc(CN2CCC(Cc3ccccc3)CC2)c1 | 5.12%
CC(=O)Nc1ccc(C(=O)NNC(=O)c2ccccc2-n2cccc2)cc1 | 6.54%
COc1cccc(-c2cccc(NC(=O)C3CCN(C4CCOCC4)CC3)c2)c1 | -42%
Cc1ccccc1C(=O)NC1CCN(Cc2nnnn2C2CCCC2)CC1 | 3.85%
CCCNC(=O)C1CCN(S(=O)(=O)c2cccs2)CC1 | 28.1%
CCN(CC)C(=O)CSC1=C(C#N)C(c2cccs2)C=C(C)N1 (stereo not drawn) | 14.1%
COc1ccccc1CN1CC(C(=O)NCc2ccc(C)c(F)c2)CCC1=O (stereo not drawn) | 0.721%

Compound | hERG current change (%, negative = inhibition) at 10uM
COc1ccc2ccccc2c1CNCCN1CCOCC1.Cl | 14.4%
Cc1ccc2nc(N(CCN(C)C)C(=O)c3ccc4c(c3)OCCO4)sc2c1.Cl | -44.6%
COC(=O)CSc1nccc(C)n1 | 14.6%
COc1ccc(-c2ccc(N(C)C)cc2)cc1[C@H]1[C@H]2C=CC[C@@H](C)[C@@H]2C(=O)N1Cc1ccccc1 | 10.1%
CCCCN(Cc1nc2ccccc2c(=O)[nH]1)C(=O)CN1C(=O)NC2(CCCCC2)C1=O | -41.9%
CN(CC(=O)Nc1ccccc1Cl)CC(=O)Nc1sc2c(c1C(N)=O)CCC2 | -66.2%
Cc1cc(NC(=O)/C=C/c2ccccc2)c(C(C)C)cc1O | 10.7%
COc1ccc(C)cc1Nc1n[n+](-c2ccccc2)c(-c2ccc(OC)c(OC)c2OC)s1.[Cl-] | -71.8%
Cc1ccccc1C(=O)NC(=S)Nc1ccccc1C(=O)O | 15.5%
CN(C)S(=O)(=O)c1ccc(N=Cc2c(C(F)(F)F)[nH][nH]c2=O)cc1 | 23%
Cc1ccc(NC(=O)N(CCCN2CCOCC2)Cc2cccnc2)cc1C | -10.8%
COc1ccc(OC)c(NC(=O)Cn2c(CCC(=O)O)ccc2-c2ccccc2)c1 | -5.33%
CCS(=O)(=O)n1nc(-c2ccccc2)cc1N | 7.55%
Cc1cccn2c(=O)c3cc(C#N)c(=N)n(CCCN4CCOCC4)c3nc12 | -80%
O=C(C1CCC1)N1CCN(c2ccc(C(F)(F)F)cc2[N+](=O)[O-])CC1 | -64%
NC(=O)CN1CCN(S(=O)(=O)c2ccc(Br)cc2)CC1 | 22.4%
O=C(CCN1CCN(CCO)CC1)Nc1ccc(Br)cc1 | 1.76%
O=C(C1CCC(=O)N(C2CCCC2)C1)N1CCN(c2ccc(Cl)cc2)CC1 (stereo not drawn) | -61%
CSc1ccc(CN2CCN(C(=O)CC(C)C)CC2)cc1 | 9.42%
COc1cccc(OCC(O)CN2C(C)CCCC2C)c1.Cl (stereo not drawn) | 10.8%
Cc1cccc(Nc2nc(N)nc(CN3CCC(C(N)=O)CC3)n2)c1C | 17.5%
